Results filed as inconclusive are left out. The source made the active and inactive calls. Unless noted, calls follow the shape of the dose curve; as a rule, active = well fitted curve in the direction sought with a large enough effect in the repeat runs; inconclusive = weak or mixed curves; inactive = no such curve, though single readings can be large; an effect the other way counts as inactive or inconclusive.
Key:
[1] = A CellTox Green Cytotoxicity Assay to monitor cytotoxicity in HEK293 cells - 32 hour (AID 1224881); also: nearly all actives have a fitted effect of over 40% in size
Summary of the method: (§1)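 Real-time, in one plate: 600 HEK293 cells/well with dead-cell DNA dye, pinned compound after 5 h, 37 C incubation over 40 h; viable cells give no appreciable fluorescence.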

[2] = A CellTox Green Cytotoxicity Assay to monitor cytotoxicity in HepG2 cells - 0 hour (AID 1224882); also: nearly all actives have a fitted effect of over 35% in size
Summary of the method: (§2)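 Cytotoxicity was tracked as dead-cell DNA fluorescence in HepG2 cells treated with test compounds at 37 C; each time-point value comes from one kinetic series spanning 0, 8, 16, 24, 32 and 40 h.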

[3] = A CellTox Green Cytotoxicity Assay to monitor cytotoxicity in HepG2 cells - 32 hour (AID 1224883); also: nearly all actives have a fitted effect of over 50% in size; also: potency is read from the fitted curve at half-maximal effect
Summary of the method: as §2

[4] = A CellTox Green Cytotoxicity Assay to monitor cytotoxicity in HEK293 cells - 8 hour (AID 1224884); also: nearly all actives have a fitted effect of over 35% in size
Summary of the method: as §1

[5] = qHTS RealTime-Glo MT Cell Viability Assay in HEK293 cells - 8 hour (AID 1224887); also: nearly all actives have a fitted effect of over 50% in size; also: potency is read from the fitted curve at half-maximal effect; as to activity change, negative = cytotoxicity: top concentration of the series differs between compounds
Summary of the method: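 Kinetic, non-lysing viability readout. Seed HEK293 (600/well) with reagent, incubate 5 h at 37 C/5% CO2, pin 23 nL compound in DMSO, incubate at 37 C, read luminescence at 0, 8, 16, 24, 32, 40 h.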

[6] = qHTS RealTime-Glo MT Cell Viability Assay in HepG2 cells - 0 hour (AID 1224889); also: nearly all actives have a fitted effect of over 50% in size; also: potency is read from the fitted curve at half-maximal effect
Summary of the method: (§3)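 qHTS, HepG2, 600 cells/well, RealTime-Glo (NanoLuc + prosubstrate) added with cells; 5 h preincubation; DMSO compound addition; 37 C; luminescence at 0/8/16/24/32/40 h.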

[7] = A CellTox Green Cytotoxicity Assay to monitor cytotoxicity in HepG2 cells - 8 hour (AID 1224890); also: nearly all actives have a fitted effect of over 45% in size; also: potency is read from the fitted curve at half-maximal effect
Summary of the method: as §2

[8] = qHTS assay to identify small molecule antagonists of the estrogen receptor alpha (ER-alpha) signaling pathway using the BG1 cell line in the presence of 0.1 nM 17-beta-estradiol - cell viability counter screen (AID 1259241); also: nearly all actives have a fitted effect of over 40% in size
Summary of the method: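 Estradiol-stimulated (0.1 nM) VM7Luc4E2 cells exposed to compounds 22 hr; viability measured by fluorescence of cleaved CellTiter-Fluor substrate after 30 min.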

[9] = qHTS assay to identify small molecule antagonists of the androgen receptor (AR) signaling pathway using the MDA cell line in the presence of 0.5 nM R1881 - cell viability counter screen (AID 1259242); also: nearly all actives have a fitted effect of over 45% in size
Summary of the method: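 Cells seeded at 3,000/well and allowed 5 hr at 37C, 0% CO2 before compound transfer and R1881 (0.5 nM final) addition; 16 hr later, live-cell protease fluorescence indicated cytotoxicity.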

[10] = biological target: Estrogen receptor (Homo sapiens) (UniProt P03372); experiment: qHTS assay to identify small molecule antagonists of the estrogen receptor alpha (ER-alpha) signaling pathway using the BG1 cell line in the presence of 0.1 nM 17-beta-estradiol (AID 1259244); also: nearly all actives have a fitted effect of over 50% in size
Estrogen receptor (Homo sapiens), sequence (P03372 whole entry, looked up): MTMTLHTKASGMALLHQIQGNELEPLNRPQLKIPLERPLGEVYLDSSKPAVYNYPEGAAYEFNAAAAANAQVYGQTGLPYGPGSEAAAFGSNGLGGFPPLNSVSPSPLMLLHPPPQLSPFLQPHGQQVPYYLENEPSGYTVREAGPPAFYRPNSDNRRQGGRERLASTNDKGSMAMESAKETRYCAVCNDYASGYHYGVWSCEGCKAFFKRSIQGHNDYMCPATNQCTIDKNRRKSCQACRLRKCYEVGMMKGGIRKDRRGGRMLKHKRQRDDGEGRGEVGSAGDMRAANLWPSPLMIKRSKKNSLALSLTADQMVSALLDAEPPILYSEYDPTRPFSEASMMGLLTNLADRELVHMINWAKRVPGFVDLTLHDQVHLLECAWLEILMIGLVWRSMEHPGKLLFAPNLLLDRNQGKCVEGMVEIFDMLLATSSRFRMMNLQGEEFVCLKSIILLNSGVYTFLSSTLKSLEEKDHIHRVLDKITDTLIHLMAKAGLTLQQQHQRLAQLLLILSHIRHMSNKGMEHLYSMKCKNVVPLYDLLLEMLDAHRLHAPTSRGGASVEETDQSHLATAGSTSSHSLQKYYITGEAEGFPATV
Summary of the method: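 Luciferase signal from VM7Luc4E2 ERE-reporter cells, co-dosed with test compound and 0.1 nM final 17beta-estradiol for 22 h, read with ONE-Glo.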

[11] = qHTS assay to identify small molecule HDAC inhibitors (AID 1259364);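 also: wild-type HCT-116 cells with endogenous class I/II HDAC activity; top concentration of the series differs between compounds; nearly all actives have a fitted effect of over 45% in size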
Summary of the method: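 HCT-116 wt cells, 1,500/well, overnight attach. Compounds (DMSO) 2 h, 37 °C. HDAC-Glo I/II, 30 min RT. Luminescence.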

[12] = qHTS assay to identify small molecule HDAC inhibitors - cell viability counter screen (AID 1259365)
Summary of the method: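 After overnight seeding at 1,500 cells per well, wild-type HCT-116 cultures took up compounds in DMSO for 2hr at 37 C. Viable cell content came from luminescence with CellTiter-Glo.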

[13] = qHTS assay to identify small molecule agonists of the sonic hedgehog signaling (Shh) pathway - cell viability counter screen (AID 1259366); also: nearly all actives have a fitted effect of over 50% in size
Summary of the method: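 Same-well cytotoxicity read. Gli1-Luc reporter 3T3 cells; compounds 24hr, 37C/5% CO2; CellTiter-Fluor fluorescence.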

[14] = qHTS assay to identify small molecule antagonists of the sonic hedgehog signaling (Shh) pathway - cell viability counter screen (AID 1259367); also: nearly all actives have a fitted effect of over 55% in size
Summary of the method: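 Fluorescence read-out (CellTiter-Fluor, 1 hr at 37C) taken after 23 hr compound treatment of 3T3 Gli1-Luc cells stimulated with conditioned medium. Cells were seeded at 2,000 per well and pre-incubated 4 hr.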

[15] = qHTS assay to identify small molecule agonists of the sonic hedgehog signaling (Shh) pathway (AID 1259368; calls by dose curve;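 also: NIH/3T3-derived 3T3Gli1-Luc cells carrying a stable Gli1-driven firefly luciferase reporter; series mostly up to about 92 µM; nearly all actives have a fitted effect of over 15% in size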)
Summary of the method: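 Following a 24 hr incubation with DMSO-dissolved compounds at 37 C, 5% CO2, Gli1-Luc NIH/3T3-derived cells received luciferase reagent for 30 min at room temperature prior to luminescence measurement.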

[16] = qHTS RealTime-Glo MT Cell Viability Assay in HepG2 cells - 16 hour (AID 1224885); also: nearly all actives have a fitted effect of over 50% in size
Summary of the method: as §3

[17] = qHTS RealTime-Glo MT Cell Viability Assay in HEK293 cells - 24 hour (AID 1224886)
Summary of the method: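 Assay medium contained NanoLuc luciferase plus cell-permeant prosubstrate, added with HEK293 cells at 600 cells/well. After 5 h at 37 C/5% CO2 compounds were added; plates stayed at 37 C for 40 h with serial luminescence reads.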

[18] = A CellTox Green Cytotoxicity Assay to monitor cytotoxicity in HEK293 cells - 16 hour (AID 1224888); also: nearly all actives have a fitted effect of over 35% in size
Summary of the method: as §1

[19] = biological target: Androgen receptor (Homo sapiens) (UniProt P10275); experiment: qHTS assay to identify small molecule antagonists of the androgen receptor (AR) signaling pathway using the MDA cell line in the presence of 0.5 nM R1881 (AID 1259243); also: nearly all actives have a fitted effect of over 50% in size
Androgen receptor (Homo sapiens), sequence (P10275 whole entry, looked up): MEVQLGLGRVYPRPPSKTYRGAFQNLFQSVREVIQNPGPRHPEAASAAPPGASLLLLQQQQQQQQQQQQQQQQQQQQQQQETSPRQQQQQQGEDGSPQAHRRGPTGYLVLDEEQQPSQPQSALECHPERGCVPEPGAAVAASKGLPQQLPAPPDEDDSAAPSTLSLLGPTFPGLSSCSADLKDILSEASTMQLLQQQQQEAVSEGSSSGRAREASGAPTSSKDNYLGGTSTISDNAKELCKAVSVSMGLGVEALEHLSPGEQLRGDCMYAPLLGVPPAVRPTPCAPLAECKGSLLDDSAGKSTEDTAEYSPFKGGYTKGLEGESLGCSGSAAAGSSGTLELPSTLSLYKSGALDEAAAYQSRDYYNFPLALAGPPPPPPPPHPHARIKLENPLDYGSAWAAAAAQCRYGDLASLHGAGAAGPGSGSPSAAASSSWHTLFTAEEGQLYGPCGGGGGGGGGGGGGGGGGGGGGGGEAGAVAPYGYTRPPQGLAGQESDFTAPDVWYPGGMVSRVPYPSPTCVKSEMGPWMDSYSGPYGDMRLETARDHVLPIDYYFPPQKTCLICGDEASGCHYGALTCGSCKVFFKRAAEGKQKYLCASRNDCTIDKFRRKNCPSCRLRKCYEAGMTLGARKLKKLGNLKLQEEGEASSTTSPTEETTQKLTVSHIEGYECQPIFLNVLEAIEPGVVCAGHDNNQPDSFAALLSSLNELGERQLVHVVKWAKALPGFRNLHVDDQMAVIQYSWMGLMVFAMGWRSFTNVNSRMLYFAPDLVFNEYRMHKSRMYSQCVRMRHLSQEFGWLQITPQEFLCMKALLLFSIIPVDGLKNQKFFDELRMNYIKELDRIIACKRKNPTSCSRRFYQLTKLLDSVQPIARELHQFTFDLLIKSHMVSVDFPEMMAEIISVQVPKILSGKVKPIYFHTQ
Summary of the method: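 Luminescence from an AR/GR-responsive MMTV-luciferase construct in MDA-kb2 breast carcinoma cells, read 30 min after ONE-Glo, following 16 hr co-treatment with compounds and 0.5 nM R1881.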

[20] = qHTS assay to identify small molecule phospholipidosis (PLD) inducers (AID 1259344; active = well fitted curve in the direction sought with a large enough effect; an effect the other way counts as inactive or inconclusive)
Summary of the method: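 Read-out is LipidTOX Red fluorescence (ex 595/em 615) imaged in HepG2 cells after 24 h compound exposure at 37 C, with Hoechst nuclear counterstain (ex 352/em 461) allowing per-cell normalisation.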
% is scaled to controls: 0 for no effect and ±100 for the full control effect.

NC(=O)c1ccc(N)cc1
inactive: Potency [1] | Potency [2] | Potency [3] | Potency [4] | Potency [5] | Potency [6] | Potency [7] | outcome [8] | Potency [9] | outcome [10] | Potency [11] | outcome [12] | Potency [13] | Potency [14] | outcome [15]

NC(=O)COCCN1CCN(C(c2ccccc2)c2ccc(Cl)cc2)CC1 (stereo unspecified)
inactive: Potency [1] | Potency [3] | Potency [4] | Potency [16] | Potency [17] | Potency [5] | Potency [18] | Potency [6] | Potency [7] | outcome [8] | Potency [9] | Potency [19] | outcome [10] | PLD induction [20] -1.34% [at 1.53 µM] | Potency [11] | outcome [12] | Potency [13] | outcome [15]

O=C(O)CN(CCOCCOCCN(CC(=O)O)CC(=O)O)CC(=O)O
inactive: cytotoxicity increase [1] 6.54% [at 0.29 µM] | cytotoxicity [2] -19.1% [at 0.29 µM] | cytotoxicity increase [3] -22.8% [at 0.29 µM] | cytotoxicity increase [4] 1.88% [at 0.29 µM] | activity change, negative = cytotoxicity [17] -2.79% [at 0.29 µM] | activity change, negative = cytotoxicity [5] 1.96% [at 0.29 µM] | activity change [18] 1.33% [at 0.29 µM, stronger effect = higher value] | activity change, negative = cytotoxicity [6] -0.153% [at 0.29 µM] | activity change, negative = cytotoxicity [8] -0.0206% [at 0.349 µM] | viability change, negative = cytotoxic [9] 4.56% [at 0.349 µM] | Potency [20] | activity change, negative = inhibition [11] -0.631% [at 0.349 µM] | activity change, negative = cytotoxicity [12] 5.24% [at 0.349 µM] | viability change, negative = cytotoxic [13] -0.116% [at 0.349 µM] | viability change, negative = cytotoxic [14] 0.536% [at 0.349 µM]

CCCCCCCCCCCCCCCCC
inactive: Potency [1] | Potency [3] | Potency [4] | Potency [16] | Potency [5] | Potency [18] | Potency [6] | outcome [8] | Potency [9] | outcome [10] | Potency [11] | outcome [12] | Potency [13] | Potency [14] | outcome [15]

C=CCOCC(CC)(CO)COCC=C
inactive: Potency [1] | Potency [3] | Potency [4] | Potency [16] | Potency [17] | Potency [5] | Potency [18] | Potency [6] | Potency [7] | outcome [8] | Potency [9] | Potency [11] | outcome [12] | Potency [14] | outcome [15]

CC(=O)OCC(=O)[C@@]1(O)CCC2C3CCC4=CC(=O)CC[C@]4(C)C3[C@@H](O)C[C@@]21C (stereo partly specified)
active: Potency [6] 2.39 µM
inactive: Potency [1] | Potency [3] | Potency [4] | Potency [17] | Potency [5] | Potency [18] | Potency [7] | outcome [8] | Potency [9] | Potency [20] | Potency [11] | outcome [12] | Potency [13] | Potency [14] | outcome [15]

Nc1ccc(S(=O)(=O)Nc2ccnn2-c2ccccc2)cc1
inactive: Potency [1] | cytotoxicity increase [3] 3.28% [at 15.8 µM] | cytotoxicity increase [4] 1.9% [at 15.8 µM] | activity change, negative = cytotoxic [16] -1.35% [at 15.8 µM] | activity change, negative = cytotoxicity [5] 7.76% [at 15.8 µM] | activity change, negative = cytotoxicity [6] -1.91% [at 15.8 µM] | cytotoxicity increase [7] 0.943% [at 15.8 µM] | activity change, negative = cytotoxicity [8] 0.0467% [at 19 µM] | viability change, negative = cytotoxic [9] 0.287% [at 19 µM] | activity change, negative = inhibition [10] 0.724% [at 19 µM] | Potency [20] | activity change, negative = inhibition [11] -2.22% [at 19 µM] | activity change, negative = cytotoxicity [12] 2.68% [at 19 µM] | viability change, negative = cytotoxic [13] 10.6% [at 19 µM] | activity change [15] -1.14% [at 18.9 µM]

CCCCCCCCCCCCCC=O
inactive: cytotoxicity increase [1] -0.0239% [at 6.97 µM] | cytotoxicity increase [3] 1.86% [at 6.97 µM] | cytotoxicity increase [4] -1.61% [at 6.97 µM] | activity change, negative = cytotoxicity [17] 6.14% [at 6.97 µM] | activity change, negative = cytotoxicity [5] 2.94% [at 6.97 µM] | activity change [18] -6.87% [at 6.97 µM, stronger effect = higher value] | activity change, negative = cytotoxicity [6] 15.5% [at 6.97 µM] | cytotoxicity increase [7] 5.89% [at 6.97 µM] | activity change, negative = cytotoxicity [8] 4.83% [at 8.39 µM] | viability change, negative = cytotoxic [9] -0.255% [at 8.39 µM] | activity change, negative = inhibition [10] 5.09% [at 8.39 µM] | activity change, negative = inhibition [11] -0.0684% [at 8.39 µM] | activity change, negative = cytotoxicity [12] 1.26% [at 8.39 µM] | viability change, negative = cytotoxic [13] 5.21% [at 8.39 µM] | viability change, negative = cytotoxic [14] 0.0972% [at 8.39 µM] | activity change [15] -0.008% [at 8.39 µM]

Cc1ccc(Cl)cc1Cl
inactive: Potency [1] | Potency [3] | Potency [4] | Potency [16] | Potency [17] | Potency [5] | Potency [6] | Potency [7] | outcome [8] | Potency [9] | outcome [10] | Potency [11] | outcome [12] | Potency [13] | Potency [14]

COCCc1ccc(OCC(O)CNC(C)C)cc1 (stereo unspecified)
inactive: Potency [1] | Potency [3] | Potency [4] | Potency [16] | Potency [17] | Potency [5] | Potency [18] | Potency [6] | outcome [8] | Potency [9] | Potency [20] | outcome [12] | Potency [13] | Potency [14] | outcome [15]

FC(F)OC(Cl)C(F)(F)F (stereo unspecified)
inactive: Potency [1] | Potency [3] | Potency [4] | Potency [16] | Potency [17] | Potency [5] | Potency [18] | Potency [7] | outcome [8] | Potency [9] | Potency [20] | Potency [11] | outcome [12] | Potency [13] | Potency [14] | outcome [15]

CO[C@]12C[C@@H](COC(=O)c3cncc(Br)c3)CN(C)[C@@H]1Cc1cn(C)c3cccc2c13
active: Potency [3] 23.9 µM | Potency [5] 21.3 µM | Potency [7] 26.8 µM
inactive: Potency [1] | Potency [4] | Potency [16] | outcome [8] | Potency [9] | Potency [20] | outcome [12] | Potency [13] | outcome [15]

CN1CCC(=C2c3ccccc3CC(=O)c3sccc32)CC1
inactive: Potency [1] | Potency [3] | Potency [4] | Potency [5] | Potency [18] | Potency [6] | Potency [7] | outcome [8] | Potency [9] | outcome [10] | Potency [11] | outcome [12] | Potency [13] | Potency [14] | outcome [15]

CO/N=C(/C(=O)N[C@@H]1C(=O)N2C(C(=O)OCOC(=O)C(C)(C)C)=C(C)CS[C@H]12)c1csc(N)n1
inactive: Potency [2] | Potency [3] | Potency [4] | Potency [16] | Potency [17] | Potency [5] | Potency [18] | Potency [6] | Potency [7] | outcome [8] | Potency [9] | Potency [20] | Potency [11] | outcome [12] | Potency [13] | Potency [14]

O=C1OC(=O)C2CCCCC12 (stereo unspecified)
inactive: Potency [1] | Potency [3] | Potency [4] | Potency [16] | Potency [5] | outcome [8] | Potency [9] | outcome [10] | outcome [12] | Potency [13] | Potency [14] | outcome [15]
